# Results taken from the supplement of paper PMC10338343.
# ± gives the standard deviation. Whole data set: some 8,200 sequences, median “pre-steady-state target cleavage rate” near 0.024, cut for the highest 2% near 1.3. The full list was thinned out, with the highest values kept by preference.
# System: MIWI (PIWIL1) piRISC loaded with L1MC piRNA (30 nt)
# Test: pre-steady-state target cleavage rate (min^-1); MIWI and MILI are mouse PIWI proteins and EfPiwi is from a freshwater sponge; tags in brackets are library labels; higher = faster piRNA-guided slicing of the target
# Conditions: guide: L1MC piRNA 5'p-UAACUAAAUACUAUGCAAGCUGUAGGUCCU
# How it was run: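 In this Cleave-'n-Seq assay, uncleaved targets were sequenced and normalised to depth and to weakly complementary targets. They came from a transcribed, DNA-blocked target RNA library […] mixed with 1 nM active affinity-purified piRISC carrying one synthetic guide, with or without 500 nM GTSF1 partner protein, in HEPES–potassium acetate buffer at 33 °C for 0–8 or 0–960 min. After three trials were pooled and k3 was capped at 0.0001 min^-1, the pre-steady-state cleavage rate was obtained from a burst-and-steady-state fit.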
# [1] = auxiliary factor: 500 nM mouse GTSF1
# [2] = auxiliary factor: none (no GTSF1)
# 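Also: 1 nM active piRISC with 0.1 nM target library at 33 °C single turnover.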
Sequence,pre-steady-state target cleavage rate [1],pre-steady-state target cleavage rate [2]
UCGACCAACAGCAUGCAUAGUAUUUAGUUA,1.33 ± 0.037,0.033 ± 0.0067
UCCACCUACACGUUGCAUAGUAUUUUCAAA,0.22 ± 0.036,
UGGACCUACAGCUUGCAAAGUAUAUAGUUA,0.895 ± 0.057,0.0204 ± 0.0062
UCCACCUACAGCUUGCAUAGUACUUUAGUUA,0.447 ± 0.035,0.00964 ± 0.0027
UCCUGCUACAGUCUUGCAUAGUAUUUAGUUA,0.643 ± 0.033,0.0274 ± 0.005
UGGACCUACAGCUUCGAUAGUAUUUAGUAA,0.307 ± 0.04,
UGGACCUACAGCUUGCAUAGUAUUAAGAUA,0.174 ± 0.028,0.00558 ± 0.0024
UCCUGCUACAGCUACCAUAGUAUUUAGUUA,0.337 ± 0.032,
AGGACCUAGCAGCUUGCAUAGUAUUUAGUUA,1.21 ± 0.073,0.0735 ± 0.015
UCCUGGAUGUGCUUGCAAAGUAUUUUGUUA,0.0495 ± 0.008,0.0109 ± 0.0032
UGCACGUACAGCUUGCAUAGUAUUUAGUUA,1.26 ± 0.045,0.0736 ± 0.01
AGGACUUACAGCUUGCAUAGUAUUUAGUUA,1.39 ± 0.064,0.0831 ± 0.012
UCCACCUACAGCUUGCAUAGUAUUUACUUA,0.378 ± 0.044,0.0369 ± 0.0085
UCCUGGAUGUCGAACCAUACUAAUUAGUUA,,< 0.0001
UCCUGGAUGAGCUUGCUUAGUAUUUACUUA,0.254 ± 0.042,0.0202 ± 0.005
UCCUGGUACAGCUACCAUAGUAUUUAGUUA,0.366 ± 0.05,
UCCACCUAGAGCUUGCAUAGUAUUUAGAUA,0.178 ± 0.032,0.00955 ± 0.0025
UGGACCUACACUUGCAUAGUAUUUAGUUA,1.33 ± 0.082,0.045 ± 0.0091
AGGACCUACUGCUUGCAUAGUAUUUAGAUA,0.471 ± 0.048,0.0411 ± 0.0086
UCGACCUACAGGUUGGAUAGUAUUUAGUUA,1.16 ± 0.11,0.0308 ± 0.0056
UCCUCCUACAGCUUGCUUAGUAUAUAGUUA,0.617 ± 0.034,0.0104 ± 0.0032
AGCUCCUACAGCUUGCAUAGUAUUUAGUAA,1.01 ± 0.069,0.0506 ± 0.011
AGGACCUACAGCAUGCAUAGUAUUUAGAAA,0.577 ± 0.059,0.00715 ± 0.0031
UCCACCUACAGCUCUGCAUAGUAUUUAGUUA,0.862 ± 0.063,0.0214 ± 0.0048
UCCUGCAACAGCUUGCUUAGUAUUUAGUUA,1.4 ± 0.097,0.0478 ± 0.013
AGGACCUACAGCUUGGUUAGUAUUUACAAA,0.0786 ± 0.021,
UCCUGCCUACAGCUUGCAUAGUAUUUAGUUA,1.33 ± 0.091,0.0623 ± 0.014

Sequence,pre-steady-state target cleavage rate [1],pre-steady-state target cleavage rate [2]
UCCACGUACAGCUUGCAAAGUAUUUAGUUA,1.19 ± 0.054,0.0439 ± 0.009
AGGACCUUCAGCUUGCAUUGUAUUUAGUUA,0.966 ± 0.031,0.0424 ± 0.01
AGGACCUACAGCUUGCAUAGUAUUUUAGUUA,1.08 ± 0.058,0.056 ± 0.014
UCCUGGUACAGGCUUGCAUAGUAUUUAGUUA,0.498 ± 0.059,0.0384 ± 0.0089
UGGACCUACGAGCUUGCAUAGUAUUUAGUUA,0.657 ± 0.11,0.0557 ± 0.013
UCGACCACAGCUUGCAUAGUAUUUAGUUA,1.22 ± 0.051,0.0643 ± 0.011
UCCUGGAUCAGCUCUGCAUAGUAUUUAGUUA,0.985 ± 0.054,0.0138 ± 0.0041
UCCUCCUAGAGCUUGCUUAGUAUUUAGUUA,1.04 ± 0.059,0.0213 ± 0.0041
AGGACCUUCAGCUUGCAAAGUAUUUAGUUA,1.3 ± 0.051,0.0464 ± 0.0089
UCCUGGAUGUGCUUGCAUAGUAUUUUAGUUA,0.128 ± 0.018,0.021 ± 0.0069
UCCUCGUACAGCUUGCAUAGUAUUUAGUUA,1.46 ± 0.043,0.0602 ± 0.01
UCCUGCUACUGCUUGGAUAGUAUUUAGUUA,0.969 ± 0.077,0.0353 ± 0.0055
UGGACCUACAGCUUGCAUAGAAUUUUCAAA,0.239 ± 0.048,
UCCUGCUACAGCUUCCAUAGAAUUUAGUUA,0.0338 ± 0.013,
AGGACCUACAGCAUCCAUAGUAUUUAGUUA,0.319 ± 0.053,
UCGACCAACAGCUUGGAUAGUAUUUAGUUA,1.67 ± 0.045,0.0693 ± 0.011
AGGACCUUCAGCUUGCAUAGUAUUUAGUAA,1.07 ± 0.079,0.0632 ± 0.012
UCCUGGUACAGCCUUGCAUAGUAUUUAGUUA,0.594 ± 0.049,0.0422 ± 0.0091
UCCUGGAUCAGCUUGCAUAGUAUAUAGUAA,0.458 ± 0.054,0.0134 ± 0.0052
UCCUGGAACAGCUUGCAUAGUAUCUUAGUUA,0.777 ± 0.046,0.0258 ± 0.0072
UCCUGGAUGAGCAUGGAUAGUAUUUAGUUA,0.475 ± 0.042,0.0081 ± 0.0031
ACGACGUACAGCUUGCAUAGUAUUUAGUUA,1.55 ± 0.071,0.077 ± 0.013
UGGACUUACAGCUUGCAUAGUAUUUAGUUA,1.45 ± 0.063,0.081 ± 0.013
AGUGACCUACAGCUUGCAUAGUAUUUAGUUA,1.38 ± 0.056,0.0885 ± 0.015
UCCUGGAUGAGCUUGCAUAGUAUUUAGUGA,0.703 ± 0.047,0.0519 ± 0.0094
AGGACCUACAGCUUGAUAGUAUUUAGUUA,1.21 ± 0.082,0.0133 ± 0.0041
UCCUGGAUCAGCUAGCAUAGUAUUUUCAAA,0.0506 ± 0.015,

Sequence,pre-steady-state target cleavage rate [1],pre-steady-state target cleavage rate [2]
AGGACCUACAGCUCUGCAUAGUAUUUAGUUA,1.56 ± 0.1,0.0543 ± 0.014
UCGAGCUACAGCUUGGAUAGUAUUUAGUUA,1.11 ± 0.086,0.0477 ± 0.0076
UCCUGCUACAGCUUGCAAAGUAUUUAGAAA,0.319 ± 0.043,0.00338 ± 0.0032
AGGAGCUAGAGCUUGCAUAGUAUUUAGUUA,0.922 ± 0.049,0.0536 ± 0.0099
UCCUCCUACAGCUUGCAUACUAUUUAGAUA,0.0831 ± 0.015,0.0075 ± 0.0022
UGGAGCUACAGCUUGCAUAGUAUUUAGUUA,1.25 ± 0.045,0.0783 ± 0.012
UCCUCCUAGCAGCUUGCAUAGUAUUUAGUUA,1.12 ± 0.046,0.0448 ± 0.0093
UCCUGGUACAGCUUGCAUACAAUUUAGUAA,0.0076 ± 0.0052,
UCCUGGAACAGCUUGCAUAGUAAUUACAAA,0.129 ± 0.038,
UCCUGGAUGAGCUACCAUAGUAUUUAGUUA,0.0107 ± 0.0041,
UCCUCCUACACCUUCCAUAGUAUUUAGUUA,0.0661 ± 0.024,
UCGACCUACAGCUUGCAUAGUAUUAUAGUUA,1.32 ± 0.076,0.0387 ± 0.007
UCCUCCUACAGCUUGUCAUAGUAUUUAGUUA,0.44 ± 0.046,
UCCUGGAUCAGCUUGCAUCGUAUUUAGUUA,0.327 ± 0.02,0.032 ± 0.0077
UCGACCUACAGCUUGCAUAGUUAUUACAAA,0.115 ± 0.035,
UCCUGCUACAGCUUGCAUAGAAUUUACAAA,0.309 ± 0.065,
UCCUCCAACAGCUUGCAUAGUAUUUAGUAA,0.675 ± 0.03,0.0256 ± 0.0063
AGGACCAACAGCUUGCAUAGUAUAUAGUUA,0.775 ± 0.054,0.0604 ± 0.013
UUGACCUACAGCUUGCAUAGUAUUUAGUUA,1.16 ± 0.061,0.0724 ± 0.012
UCCUGGUACAGCUUGCAUAGUGAUUUAGUUA,0.0476 ± 0.011,0.00639 ± 0.0029
UCGACUUACAGCUUGCAUAGUAUUUAGUUA,1.56 ± 0.045,0.0755 ± 0.013
UCCUCCUACAGCUUGCAUAAUAUUUAGUUA,0.52 ± 0.03,0.0234 ± 0.0044
UCCUGGAUGUGCUUGCAUAGUAUUUACAUA,0.08 ± 0.017,0.0058 ± 0.0031
UCCUGGAUGUCCUUACAUAGUAUUUAGUUA,0.0237 ± 0.0056,0.0041 ± 0.0017
UCCUCAUACAGCUUGCAUAGUAUUUAGUUA,1.47 ± 0.054,0.0664 ± 0.01
